Results taken from PubChem BioAssay.

experiment: basal 3T3-L1 adipocyte mitochondrial potential changes, profiling panel, cell-based, JC-1 fluorescence, 3T3-L1 adipocytes, 24 h, 100 nL compound (AID 1168); conditions: JC-1 mitochondrial fluorescence, higher = more signal, called active from +8 up or from −8 down; note: test concentration not given here

z-score, inactive:
CC(C)(C)OC(=O)CC[C@]1(C(=O)N2CCCCC2)COC(c2ccc(OCCCO)cc2)=N1 -0.378
O=C1[C@@]23C=C(Br)[C@H](C[C@@H]2COC3)[C@@]12CO2 0.281
O=C1C[C@@](C(=O)NCc2ccccc2)(c2ccc([N+](=O)[O-])cc2)[C@@H](c2ccc(CO)cc2I)N1CC12CC3CC(CC(C3)C1)C2 -0.473
O=C1C[C@@](C(=O)NCC(F)(F)F)(c2ccc([N+](=O)[O-])cc2)[C@@H](c2ccc(CO)cc2)N1CC12CC3CC(CC(C3)C1)C2 -1.29
CN1C(=O)C2C=CC(C(O)c3ccc(I)cc3)N(Nc3ccccc3)C2C1=O (stereo not given) -1.09
COc1cc(C(O)C2C=CC3C(=O)N(Cc4ccccc4)C(=O)C3N2n2cnnc2)cc(OC)c1OC (stereo not given) 0.328
C=C(COC)/C(=C/C[C@@H](OC(=O)c1ccncc1)c1ccccc1OCCO)c1cc(C(=O)OC)ccc1OC -1.04
CC(C)C[C@@H]1NC(=O)[C@@]23C(=O)N[C@@H](Cc4ccccc4)C2[C@H](C)[C@@]2(C)O[C@H]2C3/C=C/C/C=C\CNC(=O)[C@@H](C)NC1=O (stereo not given in full) 0.625
CCCNC(=O)[C@@]1(Sc2ccc(C)cc2)CC(=O)N(C(C)C)[C@@H]1c1ccc(CO)cc1I -0.769
CN1C(=O)C2C(C1=O)C1C=C(CCCO)C2C(c2cccs2)N1Cc1cc2c(cc1Br)OCO2 (stereo not given) -0.859
C=C(CCCC)/C(=C/C[C@H](OC(C)=O)c1ccc(OCCO)cc1)c1cc(C(=O)OC)ccc1OC 0.151
COC(=O)[C@@]1(Cc2ccc(OC)cc2)[C@H]2c3cc(C(=O)N4CCCC4)n(Cc4ccc(OC(F)(F)F)cc4)c3C[C@H]2CN1C(=O)c1ccccc1 -0.621
CS(=O)(=O)CCOC(=O)C1=CC(CCCO)=CC(C2CC2)N(Cc2cccc(OC(F)(F)F)c2)C=C1C(=O)OCCS(C)(=O)=O (stereo not given) -0.374
COC(=O)C1=CC(CCCO)=CC(C)N(Cc2cccc(OC(F)(F)F)c2)C=C1C(=O)OC (stereo not given) 0.612
[N-]=[N+]=NCc1ccccc1[C@@H]1OC(c2ccc(OCCCO)cc2)=N[C@]1(Cc1ccccc1)C(=O)NCCN1CCOCC1 0.69
CC(C)C(=C=CC[C@@H](O)c1cccc(OCCO)c1)C[C@@H](O)c1ccccn1 -0.425
O=C(NCC(O)CO)[C@@]1(CCS(=O)(=O)c2ccccc2)COC(c2ccc(OCCCO)cc2)=N1 (stereo not given in full) -0.834
CCOC(=O)C1=C[C@@H](c2ccccc2)N(S(=O)(=O)c2ccc(C)cc2)[C@H]1c1ccccc1 -2.52
CC(C)OC(=O)CC(=O)CC(O)c1ccc([N+](=O)[O-])cc1 (stereo not given) 0.377
COC(=O)C1N=C(c2ccc(OCCCO)cc2)N(c2ccccc2)O1 (stereo not given) -0.407
NC(=O)NCC#Cc1ccc2c(c1)[C@]1(C(=O)N2)[C@H](C(=O)N2CCN(c3ncccn3)CC2)[C@H]2C(=O)O[C@H](c3ccccc3)[C@H](c3ccccc3)N2[C@@H]1c1ccc(OCCO)cc1 1.54
[N-]=[N+]=Nc1ccccc1C[C@]1(C(=O)O)N=C(c2ccc(OCCCO)cc2)O[C@H]1c1ccccc1 -0.297
C=C(/C(=C/C[C@@H](OC(C)=O)c1ccc(OCCO)cc1)c1cc(C(=O)OC)ccc1OC)C(C)C -0.852
COc1ccc(NC(=O)O[C@H]2[C@@H]3OC(=O)[C@H](Cc4cccc(Br)c4)C/C=C/C[C@@H](Cc4cccc(Br)c4)C(=O)O[C@H]3[C@@H](OC)O[C@@H]2CO)cc1 -0.483
[N-]=[N+]=NCc1ccccc1[C@H]1OC(c2ccc(OCCCO)cc2)=N[C@@]1(CCS(=O)(=O)c1ccccc1)C(=O)NCc1ccccc1 -0.0258
COc1cc(NN2C(C(O)C3CCCCC3)C=CC3C(=O)N(C)C(=O)C32)cc(OC)c1OC (stereo not given) -0.657
O=C1[C@@H]2[C@@H](CC(COc3ccccc3)=C3[C@@H](CCc4ccccc4)OB(O)C[C@@H]32)C(=O)N1Cc1ccccc1 0.453
O=C1OCCC=C[C@H]2OC34C=CCN(c5ccc(Cl)cc5)C(=O)[C@H]3N(CCCCCCO)C(=O)[C@@H]4C12 (stereo not given in full) 0.335
CCOC(=O)C[C@H]1[C@H](OC(=O)c2ccccc2-c2ccccc2)[C@@H](NC(=O)c2ccc3ccccc3n2)c2cc(OCCCO)ccc2N1C(=O)c1ccccc1 -0.178
COC(=O)[C@@]1(Cc2ccc(OC)cc2)[C@H]2c3cc(C(=O)N4CCCC4)n(Cc4ccc(S(C)(=O)=O)cc4)c3C[C@H]2CN1C(=O)c1ccccc1 -0.606
C=C[C@@H](C)[C@@H](OC(=O)Nc1ccc(SC)cc1)c1ccc(OCCO)cc1 -0.75
NCCCCCNC(=O)[C@@H]1C[C@@H]2C(=O)N3CCC[C@H]3C(=O)N2[C@@H]1c1ccc(O)cc1 -0.645
O=C1OCCC/C=C\[C@H]2OC34C=CCN(c5ccc6ccccc6c5)C(=O)[C@H]3N(CCCO)C(=O)[C@@H]4C12 (stereo not given in full) -0.41
CC(=O)NCCCC[C@@H]1NC(=O)[C@@H]2C[C@H](C(=O)NCCCCCCN)[C@H](c3cccc(OCCO)c3)N2C1=O -0.0165
COCCOC(=O)N1C(=O)[C@@]2(c3cc(C#CCNC(N)=O)ccc31)[C@H](c1ccc(OCCO)cc1)N1[C@H](c3ccccc3)[C@H](c3ccccc3)OC(=O)[C@H]1[C@@H]2C(N)=O 0.407
